Hit rate of the full screen: of about 310,000 compounds, about 18,000 (5.8%) were called active. Another 22% or so got no clear call; they are omitted. The sample holds actives, similar compounds and a random draw of the others, so the mix is not that of the screen. Unmarked numbers belong to inactive results. Calls come from the whole dose curve; as a rule, active = well fitted inhibition curve with a large enough effect; inconclusive = small, poorly fitted or top-dose-only effect, or another doubt; inactive = no such curve, though single readings can be large or run the other way.
Assay: Primary qHTS for delayed death inhibitors of the malarial parasite plastid, 48 hour incubation
Details: P. falciparum luciferase growth in erythrocytes; series mostly up to 28.7 µM; activity change, negative = inhibition: at the top concentration
In short: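 First compound was added to culture medium, then infected red cells at 0.1% parasitemia and 2% hematocrit (final). After incubation at 37 C under 5% CO2, luciferase detection reagent was dispensed and light output recorded.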
% is set by controls: 0 for no effect and ±100 for the full control effect; potency is the fitted concentration of half-maximal effect.

Row | Structure (SMILES) | activity change, negative = inhibition | Potency
1 | O=C(CSc1nc(=O)n2ccccc2n1)Nc1ccc2c(c1)OCCO2 | 38.7% | –
2 | CN(C)c1ccc(CNC(=O)CN2C(=O)COc3ccc(S(=O)(=O)N4CCCC4)cc32)cc1 | 14.1% | –
3 | Cc1cc(C)n2nc(C(=O)Nc3cccc(S(=O)(=O)N4CCOCC4)c3)nc2n1 | 11.9% | –
4 | Cc1nc2ccccc2c2oc(C(=O)NCC3CCCO3)cc12 (configuration not stated) | 2.28% | –
5 | C=CCn1c(=NC(=O)c2cccs2)sc2cc(NC(C)=O)ccc21 | 105% | –
6 | Cc1cccc(-n2c(C)cc(/C=N\NC(=O)c3cccs3)c2C)c1 | – | 5.22 µM (active)
7 | O=C(CCC1CCCCC1)Nc1cc(C(F)(F)F)ccc1N1CCOCC1 | – | 11.7 µM (active)
8 | Cc1cc(C)c(C#N)c(SCc2ccc3c(c2)OCO3)n1 | 6.16% | –
9 | O=C(COCc1cc(-c2ccc3c(c2)OCO3)on1)N1CCN(c2cccc(Cl)c2)CC1 | 27.3% | –
10 | O=C(NCc1ccccc1)C1=C[C@H](C2CC2)C[C@H](OCc2ccc(CO)cc2)O1 | -0.787% | –
11 | COc1ccc(NC(=O)CN2CCN(S(=O)(=O)c3ccc(F)cc3)CC2)cc1Cl | -13.7% | –
12 | O=C(CN1C(=O)CSC1=O)N1CCCC(Nc2ccc(F)cc2)C1 (configuration not stated) | -15.8% | –
13 | COc1ccc(S(=O)(=O)n2cnc3ccccc32)c(C)c1 | -10.4% | –
14 | Cc1nnc(SCC(=O)N2c3ccccc3C(C)(c3ccc(Cl)cc3)CC2(C)C)s1 (configuration not stated) | – | 10.4 µM (active)
15 | CCOc1ccc(-n2c(SCC(=O)OC)nc3sc4c(c3c2=O)CCN(C)C4)cc1 | – | 0.928 µM (active)
16 | CCOc1cc(/C=C/C(=O)OCC(=O)NCCN2C(=O)CSC2=O)ccc1OCC(C)C | – | 14.7 µM (active)
17 | Cc1cc2nc3c(=O)n(Cc4ccccc4)c(=O)[nH]c3nc2cc1N | -1.25% | –
18 | CCC(C)c1ccccc1N1CC(C(=O)N2CCN(S(=O)(=O)c3ccc(F)cc3)CC2)CC1=O (configuration not stated) | – | 10.4 µM (active)
19 | Cc1ccccc1C(=O)NC(=S)Nc1ccc(N2CCN(C(=O)c3ccccc3)CC2)cc1 | -9.42% | –
20 | O=C(O)Cc1sc(-c2ccccc2)nc1-c1cccs1 | 5.8% | –
21 | CC(=O)Nc1ccc(CC#N)cc1 | 3.33% | –
22 | Cc1ccc(CCN2CC(C(=O)NCCc3ccccc3)CC2=O)cc1 (configuration not stated) | -21.6% | –
23 | CCCn1c(=O)c(C(=O)Nc2cc(C)ccn2)c(O)c2ccccc21 | 28.3% | –
24 | COc1ccc(C(CNC(=O)COc2ccccc2OC)N2CCCCC2)cc1 (configuration not stated) | -3.54% | –
25 | CCCCCCC(O)(CCN1CCCCC1)c1ccccc1 (configuration not stated) | 11.4% [at 0.00184 µM] | –
26 | COc1ccc(CCNC(=O)CSc2nnc(-c3cccc(F)c3)o2)cc1OC | -10.6% | –

Row | Structure (SMILES) | activity change, negative = inhibition | Potency
27 | N#Cc1c(-c2ccccc2)c(-c2ccccc2)n[nH]c1=O | -11.1% | –
28 | CCCCn1c(CCCNC(=O)CC)nc2ccccc21 | 20.9% | –
29 | CC(=O)Nc1ccc(NS(=O)(=O)c2ccc3c(c2)NC(=O)CC(=O)N3)cc1 | 19.7% | –
30 | CCCc1ccc(OCC(O)CN2CCN(CCO)CC2)cc1 (configuration not stated) | 5.68% | –
31 | CCC(=O)Nc1ccc(-c2ccc(N3CCCCC3)nn2)cc1 | -19.4% | –
32 | CC(C)CN(C(=O)CSc1ncnc2sccc12)C1CCS(=O)(=O)C1 (configuration not stated) | -15.5% | –
33 | CC(C)Oc1ccc(S(=O)(=O)N2CCOCC2)cc1NC(=O)C1CSC2(C)CCC(=O)N12 (configuration not stated) | – | 9.28 µM (active)
34 | CCCc1c(C(=O)N/N=C(\C)CCc2ccc(OC)cc2)nnn1-c1nonc1N | 25.2% | –
35 | O=C(NCc1cccnc1)c1cn(-c2ccccc2)nc1-c1cccs1 | 23.1% | –
36 | O=C(COc1nsnc1N1CCOCC1)Nc1ccccc1Cl | 28.2% | –
37 | COC(=O)c1ccc(CSc2nc3ccccc3c(=O)n2-c2cccc(OC)c2)o1 | – | 13.1 µM (active)
38 | O=C(N[C@@H](Cc1ccccc1)C(=O)OCc1ccccc1)c1nc[nH]c1C(=O)N[C@@H](Cc1ccccc1)C(=O)OCc1ccccc1 | 25.2% | –
39 | CC(C)=CCN1CCN(Cc2cc3ccccc3[nH]2)CC1CCO (configuration not stated) | 2.8% | –
40 | COc1ccc(CCNC(=O)C(=O)NCc2ccccc2C)cc1OC | -8.37% | –
41 | Cc1onc(-c2ccc(Cl)cc2)c1-c1ccnn1S(=O)(=O)c1ccc(Cl)cc1 | – | 1.04 µM (active)
42 | COc1cc(COCC(O)CN2CCN(Cc3ccc4c(c3)OCO4)CC2)cc(OC)c1OC (configuration not stated) | 0% | –
43 | COc1ccc(-c2cn[nH]c2-c2ccc(OC)cc2)cc1 | 8.51% | –
44 | CCOC(=O)c1cccc(NS(=O)(=O)c2c(C(=O)N3CCCCCC3)c(C)n(C)c2C)c1 | -12.8% | –
45 | Cn1nc(C(F)(F)F)c2cc(NC(=O)OCC(C)(C)C)sc21 | – | 2.33 µM (active)
46 | CC1CC(C)CN(CCCNC(=O)Cn2ncc3c([nH]c4ccccc43)c2=O)C1 (configuration not stated) | 6.15% | –
47 | COc1ccccc1CC(=O)Nc1ccc(S(=O)(=O)N2CCCC2)cc1 | -21.9% | –
48 | COc1ccc(CNC(=O)CN2C(=O)NC3(CCCc4sccc43)C2=O)cc1 (configuration not stated) | -0.331% | –
49 | COc1ccc(NC(=O)c2cccc(Cl)c2)c[n+]1[O-] | -14.8% | –
50 | C[C@@H]1CC[C@@]2(OC1)O[C@H]1C[C@H]3[C@@H]4CC=C5C[C@@H](O)[C@H](O)C[C@]5(C)C4CC[C@]3(C)[C@H]1[C@@H]2C (some centres not stated) | 29.2% | –
51 | Cc1ccc(S(=O)(=O)N(C)C)cc1NC(=O)COC(=O)/C=C/c1cccs1 | 7.2% | –
52 | COc1ccc(Nc2nc(-c3cccnc3)nc3ccccc23)cn1 | 0% | –
